From PubChem
Sampled rows, rich in hits. Any-hit rate of the full collection: about 9%.
HPGD block – qHTS Assay for Inhibitors of HPGD (15-Hydroxyprostaglandin Dehydrogenase); Potency, µM, usual class: inhibitors; 15-hydroxyprostaglandin dehydrogenase [NAD(+)] (Homo sapiens), P15428; purified HPGD, NADH fluorescence kinetic, PGE2 substrate; 150,000 compounds, 4.3% hits; AID 894, 2007
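20 nM HPGD preincubated 15 min at room temperature with compound in 50 mM Tris-HCl pH 8, 0.01% Tween 20. Started with 1 mM NAD+ and 30 uM prostaglandin E2; NADH fluorescence (360/450 nm) read 5 times over 30-s intervals, last minus first.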
IMPase inh – qHTS Assay for Identifying the Cell-Membrane Permeable IMPase Inhibitors; CHO-M1 cells, IP1 accumulation, HTRF TR-FRET ratio; inhibition (IP1 accumulation), % at 46.1 µM; 120,000 tested, under 10 active; AID 901, 2007; active means well fitted curve in the direction sought with a large enough effect in the signal ratio, not every such curve was filed as active; inconclusive means small, poorly fitted or top-dose-only effect, or a change in a side signal; inactive means no such curve, though single readings can be large or run the other way; the % refers to the signal ratio;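 further: cells stimulated with carbachol in lithium chloride buffer; higher means more IMPase inhibition seen as more IP1 and lower FRET ratio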
Target sequence (P97697 whole entry, looked up): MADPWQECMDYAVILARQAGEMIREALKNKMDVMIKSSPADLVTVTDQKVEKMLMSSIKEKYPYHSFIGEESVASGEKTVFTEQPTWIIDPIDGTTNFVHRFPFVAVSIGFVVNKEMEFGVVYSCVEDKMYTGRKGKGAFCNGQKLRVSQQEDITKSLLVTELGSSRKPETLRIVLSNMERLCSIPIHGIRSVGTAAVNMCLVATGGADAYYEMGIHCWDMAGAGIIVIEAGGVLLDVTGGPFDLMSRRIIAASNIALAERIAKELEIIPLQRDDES
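The IP-One HTRF competitive assay in carbachol-stimulated CHO-M1 cells quantifies cellular IP1. Compounds spanned up to 46 uM final, and activity is expressed as AC50 from concentration-response fits of the ratio and donor data.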
ALDH1A1 block – qHTS Assay for Inhibitors of Aldehyde Dehydrogenase 1 (ALDH1A1) | Aldehyde dehydrogenase 1A1 (Homo sapiens), P00352 | Purified ALDH1A1, NADH fluorescence, propionaldehyde substrate | Potency, µM (series often up to 75.3 µM), hits mostly inhibitors | 220,000 compounds, 7.3% hits | AID 1030, 2008
Each line names hits and unclear results; the compound was inactive in the other large screens. Unless noted, the call rests on the fitted dose curve; in most records, active means well fitted inhibition curve with a large enough effect (not every such curve was filed as active); inconclusive means small, poorly fitted or top-dose-only effect, or another doubt; inactive means no such curve, though single readings can be large or run the other way.

COc1cccc(NC(=O)N(Cc2ccco2)C(C)c2cccs2)c1 (stereo unspecified)	none
N[C@@H]1CCN(O)C1=O	none
O=C(CSc1nc2ccccc2c(=O)n1-c1ccccc1)N1CCCC1	ALDH1A1 block inconclusive
O=C(Cn1nc(C(F)F)cc1C(F)F)NNC(=S)Nc1ccc(F)cc1	none
COc1ccc(-c2nc(-c3ccccc3)c(-c3cc([N+](=O)[O-])ccc3C)[nH]2)cc1OC	none
CC(C)C(c1nnnn1Cc1cccs1)N1CCN(C(=O)c2ccco2)CC1 (stereo unspecified)	none (no result: HPGD block, IMPase inh)
COc1cc2c(cc1NC(=O)COC(=O)C1CC(=O)N(Cc3ccco3)C1)oc1ccccc12 (stereo unspecified)	HPGD block inconclusive, ALDH1A1 block inconclusive
CC1(C)CCCC(C)(C)N1CC(O)COCCOc1ccc(Br)cc1 (stereo unspecified)	none
O=C(C[n+]1ccccc1)c1ccc(NC(=O)c2ccccc2)cc1	none (no result: HPGD block, IMPase inh)
CSc1nnnn1-c1cccc(O)c1	none
CCNc1nc(NC(C)C)nc(Oc2ccc(OCCOc3ccc(C)cc3)nn2)n1	none
CCn1c2ccccc2c2cc(NC(C)=O)ccc21	none
Cc1cc(Br)c(NC(=O)CCl)c(Br)c1	none (no result: IMPase inh)
COc1ccc(S(=O)(=O)N(CC(=O)Nc2cccc(C(F)(F)F)c2)c2ccc(C)cc2)cc1	none (no result: HPGD block, ALDH1A1 block)
Cn1cccc1C(=O)N1CCC2(CC1)CN(c1ccncc1)C2	none (no result: IMPase inh)
CCC(=O)Nc1ccc(NC(=S)NC(=O)Cc2ccccc2)cc1	none (no result: IMPase inh)
Cc1ccc(/C=N/N2CCCCC2)o1	none (no result: HPGD block, IMPase inh)
O=[N+]([O-])c1ccc2[nH]ncc2c1	none (no result: HPGD block, IMPase inh)
COc1ccc(S(=O)(=O)Nc2ccccc2SC)cc1C	ALDH1A1 block inconclusive
O=C(NCc1cccs1)c1nc2c(nnn2Cc2ccc(F)cc2)c(=O)[nH]1	HPGD block 14µM, IMPase inh inconclusive
CN(C)c1cccc(O)c1	ALDH1A1 block 8.9µM (no result: IMPase inh)
CCCC(=O)Nc1ccc(NC(=S)NC(=O)c2cccs2)cc1	none (no result: HPGD block, IMPase inh)
Nc1nn(-c2ccccc2)c(N)c1N=Nc1ccccc1F	HPGD block 13µM (no result: IMPase inh)
C=CCc1ccccc1OCC(O)CNC (stereo unspecified)	ALDH1A1 block 22.4µM
CCOCCCNC(=O)C(NC(=O)CC1NC(=O)NC1=O)c1ccc(Cl)cc1 (stereo unspecified)	none (no result: HPGD block)
CCCCc1ccc(NC=C2C(=O)OC3(CCCCC3)OC2=O)cc1	ALDH1A1 block inconclusive
O=C(c1scc2c1CCCC2)N1CCCCC1	HPGD block 8.9µM
COC(=O)c1cc(C(=O)Nc2nnc(CC(C)(C)C)s2)cc([N+](=O)[O-])c1	HPGD block 16µM, ALDH1A1 block 25µM
CCN(CC)c1ccc(/C=N/NC(=O)c2cnccn2)cc1	ALDH1A1 block 22µM (no result: HPGD block, IMPase inh)
COc1ccc2cnnc(SCC(=O)Nc3ccc(C(=O)O)cc3)c2c1OC	HPGD block inconclusive, ALDH1A1 block inconclusive
O=C(c1ccc(COc2ccccc2Br)o1)N1CCCCCC1	HPGD block 14µM, ALDH1A1 block 16µM
O=C(CSc1nnc2scc(-c3ccccc3)n12)N1CCCc2ccccc21	ALDH1A1 block 11µM
COc1ccc(S(=O)(=O)N(CC(=O)Nc2ccc(S(=O)(=O)N3CCOCC3)cc2)c2ccccc2)cc1	HPGD block 3.5µM, ALDH1A1 block inconclusive
O=c1c2c3c(sc2nc2n1CCCCC2)CCCCC3	HPGD block inconclusive, ALDH1A1 block inconclusive
COc1ccc(NC(=O)CSc2nnnn2C2CCCC2)cc1	ALDH1A1 block 2.5µM (no result: HPGD block, IMPase inh)
COc1ccc(N(C(=O)/C=C/c2ccc(OC)c(OC)c2)C2=CC3CCC(C2)N3C)cc1 (stereo unspecified)	none (no result: HPGD block, IMPase inh)
Cc1cc2c(c(=O)n1Cc1ccco1)C(c1cccnc1)C(C#N)=C(N)O2 (stereo unspecified)	ALDH1A1 block 7.51µM
C=C(C)CN(CC)Cc1c(C(=O)N(C)CCCC)nc2ccccn12	none (no result: HPGD block, IMPase inh)
CCOc1ccc2nc(SCC(=O)N3CCCc4ccccc43)sc2c1	none
COc1ccc(NC(=O)C2CCC(CNc3c(N4CCC(C)CC4)c(=O)c3=O)CC2)cc1OC (stereo unspecified)	HPGD block inconclusive
CC(=O)N(C)c1ccc(NS(=O)(=O)c2cc(Cl)ccc2Cl)cc1	none (no result: HPGD block, IMPase inh)
